Measured values published in PubChem BioAssay (Tox21).
Results filed as inconclusive are left out. The source made the active and inactive calls. Unless noted, the call rests on the fitted dose curve; in most records, active means well fitted curve in the direction sought with a large enough effect in the repeat runs; inconclusive means weak or mixed curves; inactive means no such curve, though single readings can be large; an effect the other way counts as inactive or inconclusive.

What was measured:
[1] = qHTS assay to identify small molecule agonists of the peroxisome proliferator-activated receptor delta (PPARd) signaling pathway - cell viability counter screen (AID 743211); further: nearly all actives have a fitted effect of over 55% in size
In short: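 Multiplexed format: after the 2 h room-temperature LiveBLAzer B/G FRET step, CellTiter-Glo was added to the same wells. Luminescence after 30 min gave cell viability; compound exposure was 17 h at 37C.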

[2] = target: Peroxisome proliferator-activated receptor delta (Homo sapiens) (UniProt Q03181); test: qHTS assay to identify small molecule agonists of the peroxisome proliferator-activated receptor delta (PPARd) signaling pathway (AID 743212; calls by dose curve)
Sequence of Peroxisome proliferator-activated receptor delta (Homo sapiens) (Q03181 whole entry, looked up): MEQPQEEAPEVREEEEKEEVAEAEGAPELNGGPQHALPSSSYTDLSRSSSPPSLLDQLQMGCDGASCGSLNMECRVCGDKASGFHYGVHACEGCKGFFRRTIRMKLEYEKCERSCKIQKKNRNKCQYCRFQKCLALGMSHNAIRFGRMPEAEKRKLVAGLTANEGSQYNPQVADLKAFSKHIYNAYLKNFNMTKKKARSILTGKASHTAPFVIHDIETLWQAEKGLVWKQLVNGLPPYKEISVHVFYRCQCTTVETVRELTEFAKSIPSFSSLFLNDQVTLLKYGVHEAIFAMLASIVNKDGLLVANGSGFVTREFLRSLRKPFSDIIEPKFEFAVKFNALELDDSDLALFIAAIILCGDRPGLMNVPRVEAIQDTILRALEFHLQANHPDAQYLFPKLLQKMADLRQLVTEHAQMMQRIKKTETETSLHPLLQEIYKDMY
In short: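 HEK293H UAS-bla reporter cells, human PPARd system; compounds delivered in DMSO after 5 h plating, then at 37 C. Beta-lactamase FRET read, 2 h RT substrate step.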

[3] = qHTS assay to identify small molecule agonists of the farnesoid-X-receptor (FXR) signaling pathway - cell viability counter screen (AID 743218); further: nearly all actives have a fitted effect of over 45% in size
In short: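 FXR-UAS-bla HEK 293T cells exposed to compounds for 16 h at 37C. Cytotoxicity read in the same wells by CellTiter-Glo luminescence after 30 min at room temperature, following the beta-lactamase FRET read.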

[4] = target: Bile acid receptor (Homo sapiens) (UniProt Q96RI1); test: qHTS assay to identify small molecule agonists of the farnesoid-X-receptor (FXR) signaling pathway (AID 743220; active means well fitted activation curve with a large enough effect in the signal ratio in the repeat runs, not every such curve was filed as active; the % refers to the signal ratio)
Sequence of Bile acid receptor (Homo sapiens) (Q96RI1 whole entry, looked up): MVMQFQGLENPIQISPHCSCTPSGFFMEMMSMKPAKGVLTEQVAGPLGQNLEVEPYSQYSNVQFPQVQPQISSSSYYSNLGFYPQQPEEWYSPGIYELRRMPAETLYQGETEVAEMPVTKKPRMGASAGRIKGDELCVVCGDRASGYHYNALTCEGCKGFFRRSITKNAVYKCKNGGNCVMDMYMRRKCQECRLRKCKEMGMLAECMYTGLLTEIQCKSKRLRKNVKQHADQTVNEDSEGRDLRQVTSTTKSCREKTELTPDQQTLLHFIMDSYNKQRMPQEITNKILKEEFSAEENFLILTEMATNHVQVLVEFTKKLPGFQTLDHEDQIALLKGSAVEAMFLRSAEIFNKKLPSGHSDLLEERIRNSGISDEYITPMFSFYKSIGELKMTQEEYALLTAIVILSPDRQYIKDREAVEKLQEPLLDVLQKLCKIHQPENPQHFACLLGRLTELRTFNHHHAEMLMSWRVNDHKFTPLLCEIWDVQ
In short: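 Beta-lactamase reporter under UAS control in GeneBLAzer FXR HEK 293T cells (5000/well) measured with LiveBLAzer FRET substrate after 2 h at room temperature. Compound exposure lasted 16 h at 37C.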

[5] = qHTS assay to identify small molecule antagonists of the farnesoid-X-receptor (FXR) signaling pathway - cell viability counter screen (AID 743221; active means well fitted cell-killing curve with a large enough effect in the repeat runs, not every such curve was filed as active; further: nearly all actives have a fitted effect of over 50% in size)
In short: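 CellTiter-Glo, 30 min RT, luminescence; same wells as the LiveBLAzer FRET read. Cells: FXR-UAS-bla HEK 293T. Treatment: compound with chenodeoxycholic acid 50 uM final, 16 h at 37 C.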

[6] = qHTS assay to identify small molecule agonists of the vitamin D receptor (VDR) signaling pathway - cell viability counter screen (AID 743224); further: series mostly up to about 63 µM; nearly all actives have a fitted effect of over 50% in size
In short: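 VDR-bla cells, 4 h after plating, exposed to compounds for 16 h at 37C; viability then read in the same wells as CellTiter-Glo luminescence after 30 min at room temperature, following the bla FRET read.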

[7] = qHTS assay to identify small molecule antagonists of the vitamin D receptor (VDR) signaling pathway - cell viability counter screen (AID 743225); further: nearly all actives have a fitted effect of over 50% in size
In short: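 Cytotoxicity toward the VDR-bla HEK 293T line was scored by ATP-based CellTiter-Glo luminescence, read in the wells already used for the beta-lactamase readout after 16 h compound treatment under 3 nM 1-alpha,25-dihydroxyvitamin D3 stimulation.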

[8] = qHTS assay to identify small molecule agonists of the NFkB signaling pathway (AID 1159509; active means well fitted curve in the direction sought with a large enough effect in the signal ratio in the repeat runs, not every such curve was filed as active; the % refers to the signal ratio; further: series mostly up to about 61 µM)
In short: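 After overnight attachment, reporter cells received test compounds, DMSO or positive controls and were incubated 5 hr at 37 C. FRET substrate was then added for 1.5 hr at room temperature before dual-emission fluorescence reading.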

[9] = qHTS assay to identify small molecule agonists of the endoplasmic reticulum stress response signaling pathway (AID 1159516; active means well fitted activation curve with a large enough effect in the signal ratio in the repeat runs, not every such curve was filed as active; the % refers to the signal ratio)
In short: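 CellSensor ESRE-bla HeLa cells, 1,500 per well, plated overnight, then exposed to compounds for 5 hr at 37 C. Beta-lactamase reporter read with LiveBLAzer B/G FRET substrate after 2 hr at room temperature, 405 nm excitation, 460 and 530 nm emission.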

[10] = qHTS assay to identify small molecule agonists of the endoplasmic reticulum stress response signaling pathway - cell viability counter screen (AID 1159517; calls by dose curve;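 further: HeLa cells carrying an ER stress response element beta-lactamase reporter; series mostly up to about 61 µM; nearly all actives have a fitted effect of over 50% in size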)
In short: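 Cells, HeLa ESRE-bla; density, 1,500/well; dosing, 5 hr at 37 C, 5% CO2; readout, CellTiter-Glo luminescence after 30 min RT.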

[11] = qHTS assay to identify small molecule antagonists of the retinoid-related orphan receptor gamma (ROR-gamma) signaling pathway - cell viability counter screen (AID 1159520); further: nearly all actives have a fitted effect of over 50% in size
In short: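 Cytotoxicity was read from cellular ATP (CellTiter-Glo luminescence) after 16 hr at 37 C with 1 uM doxycycline induction. The inducer was added 2 hr after compound transfer to Tet-on ROR gamma CHO cells.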

[12] = target: Nuclear receptor ROR-gamma (Homo sapiens) (UniProt P51449); test: qHTS assay to identify small molecule antagonists of the retinoid-related orphan receptor gamma (ROR-gamma) signaling pathway (AID 1159521)
In short: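 Readout: ONE-Glo luciferase luminescence, 30 min at room temperature. System: Tet-on RORγ CHO, RORE-LUC. Sequence: compound 2 h, doxycycline 1 uM final, 16 h at 37 C.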

[13] = qHTS assay to identify small molecule agonists of the AP-1 signaling pathway - cell viability counter screen (AID 1159525; calls by dose curve; further: nearly all actives have a fitted effect of over 55% in size)
In short: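 Luminescent ATP readout (Cell Titer Glo, 30 min RT), normalised to DMSO and tetra n-octyl ammonium bromide controls. Cells were ME-180 AP-1-bla in 0.5% dialyzed FBS Opti-MEM, with a 5 h, 37 °C compound exposure.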

[14] = qHTS assay to identify small molecule agonists of the AP-1 signaling pathway (AID 1159526; calls by dose curve)
[15] = qHTS assay to identify small molecule antagonists of the peroxisome proliferator-activated receptor delta (PPARd) signaling pathway - cell viability counter screen (AID 743213); further: nearly all actives have a fitted effect of over 50% in size
In short: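 Viability counter-screen, qHTS format: PPARd-bla HEK293H, L165041 300 nM final, 17 h compound exposure at 37 C, CellTiter-Glo luminescence after 30 min RT.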

[16] = target: Peroxisome proliferator-activated receptor delta (Homo sapiens) (UniProt Q03181); test: qHTS assay to identify small molecule antagonists of the peroxisome proliferator-activated receptor delta (PPARd) signaling pathway (AID 743215; active means well fitted inhibition curve with a large enough effect in the signal ratio in the repeat runs, not every such curve was filed as active; the % refers to the signal ratio;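 further: cells stimulated with agonist L165041 at 300 nM final during compound exposure; series mostly up to about 62 µM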)
In short: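 PPARd-bla HEK293H cells (UAS-bla reporter) preincubated 5 h, then given compound plus 300 nM final L165041 agonist for 17 h at 37 C. Beta-lactamase activity read by LiveBLAzer B/G FRET substrate fluorescence after 2 h at room temperature.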

[17] = target: Vitamin D3 receptor (Homo sapiens) (UniProt P11473); test: qHTS assay to identify small molecule agonists of the vitamin D receptor (VDR) signaling pathway (AID 743222; calls by dose curve)
Sequence of Vitamin D3 receptor (Homo sapiens) (P11473 whole entry, looked up): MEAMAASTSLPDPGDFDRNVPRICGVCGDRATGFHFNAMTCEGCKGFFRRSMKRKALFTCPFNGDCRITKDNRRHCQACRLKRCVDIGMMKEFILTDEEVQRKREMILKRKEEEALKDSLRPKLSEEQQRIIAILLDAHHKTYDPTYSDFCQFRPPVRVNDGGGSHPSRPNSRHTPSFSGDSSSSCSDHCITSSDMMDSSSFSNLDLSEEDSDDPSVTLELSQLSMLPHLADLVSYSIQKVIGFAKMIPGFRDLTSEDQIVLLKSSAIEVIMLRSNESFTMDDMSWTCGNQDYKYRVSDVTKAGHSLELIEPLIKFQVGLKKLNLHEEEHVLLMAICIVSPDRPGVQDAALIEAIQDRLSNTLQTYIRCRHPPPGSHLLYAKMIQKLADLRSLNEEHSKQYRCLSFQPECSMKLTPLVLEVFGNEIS
In short: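 VDR-bla cells plated 4 h at 37 C, then exposed to compounds for 16 h at 37 C. Beta-lactamase reporter activity measured by fluorescence after 2 h room-temperature loading with LiveBLAzer B/G FRET substrate.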

[18] = target: Vitamin D3 receptor (Homo sapiens) (UniProt P11473); test: qHTS assay to identify small molecule antagonists of the vitamin D receptor (VDR) signaling pathway (AID 743223; active means well fitted inhibition curve with a large enough effect in the signal ratio in the repeat runs, not every such curve was filed as active; the % refers to the signal ratio)
In short: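 After VDR-bla cells are plated and left 4 h at 37C, DMSO-dissolved compounds and 3 nM (final) calcitriol agonist are added. Incubation continues 16 h at 37C; FRET beta-lactamase substrate then develops 2 h at room temperature.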

[19] = target: Bile acid receptor (Homo sapiens) (UniProt Q96RI1); test: qHTS assay to identify small molecule antagonists of the farnesoid-X-receptor (FXR) signaling pathway (AID 743217; active means well fitted inhibition curve with a large enough effect in the signal ratio in the repeat runs, not every such curve was filed as active; the % refers to the signal ratio)
In short: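 FXR-UAS-bla HEK 293T cells (beta-lactamase reporter) given compound plus chenodeoxycholic acid (50 uM final), 16 h at 37C. LiveBLAzer B/G FRET substrate added for 2 h at room temperature; fluorescence read.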

Measured: Potency

CCN(CC)C(=O)[C@@H]1C=C2c3cccc4[nH]cc(c34)C[C@H]2N(C)C1
inactive: [1] | [2] | [3] | [4] | [5] | [6] | [7] | [8] | [9] | [10] | [11] | [12] | [13] | [14]

CCC1(c2ccccc2)C(=O)N=C(O)NC1=O (configuration not stated)
inactive: [1] | [2] | [15] | [16] | [3] | [5] | [17] | [18] | [6] | [7] | [8] | [9] | [10] | [11] | [12] | [13] | [14]

CCC(C)(C)c1cc(-n2nc3ccccc3n2)c(O)c(C(C)(C)CC)c1
inactive: [1] | [2] | [15] | [3] | [5] | [17] | [18] | [6] | [7] | [8] | [9] | [11] | [12] | [13] | [14]

CCOC(=O)C1(c2ccccc2)CCN(CCc2ccc(N)cc2)CC1
inactive: [1] | [2] | [3] | [5] | [17] | [18] | [6] | [7] | [8] | [9] | [10] | [11] | [12] | [13] | [14]

c1coc(-c2nc3ccccc3[nH]2)c1
inactive: [2] | [3] | [5] | [17] | [18] | [6] | [8] | [9] | [10] | [11] | [13] | [14]

CC1CN1P(=O)(N1CC1C)N1CC1C (configuration not stated)
inactive: [1] | [15] | [5] | [17] | [18] | [6] | [7] | [8] | [9] | [10] | [11] | [12] | [13]

CCCCc1ccc(O)cc1
inactive: [1] | [2] | [15] | [16] | [19] | [3] | [4] | [5] | [6] | [7] | [8] | [9] | [10] | [11] | [12] | [13]

Cc1ncsc1CCCl
inactive: [2] | [3] | [5] | [17] | [18] | [6] | [7] | [8] | [9] | [10] | [11] | [12] | [13] | [14]

CN/C(=N\[N+](=O)[O-])NCC1CCOC1 (configuration not stated)
inactive: [1] | [15] | [19] | [4] | [5] | [17] | [18] | [7] | [8] | [9] | [11] | [12] | [13] | [14]

C[N+](=O)[O-]
inactive: [1] | [2] | [15] | [16] | [3] | [5] | [17] | [18] | [6] | [7] | [8] | [9] | [10] | [11] | [12] | [13] | [14]

Nc1c(Br)cc([N+](=O)[O-])cc1[N+](=O)[O-]
inactive: [1] | [2] | [15] | [16] | [19] | [3] | [4] | [5] | [17] | [18] | [6] | [7] | [8] | [9] | [11] | [12] | [13] | [14]

CC(CCc1ccccc1)NC(C)C(O)c1ccc(O)cc1 (configuration not stated)
inactive: [1] | [2] | [15] | [3] | [5] | [17] | [7] | [8] | [9] | [10] | [11] | [12] | [13]

Clc1ccccc1N1CCNCC1
inactive: [1] | [2] | [15] | [16] | [3] | [5] | [6] | [7] | [8] | [9] | [11] | [13] | [14]

CCCSP(=S)(OCC)Oc1ccc(Cl)cc1Cl (configuration not stated)
inactive: [2] | [15] | [16] | [5] | [17] | [18] | [7] | [8] | [9] | [10] | [11] | [12] | [13]

CC(C)(C)OC(=O)c1ncn2c1[C@@H]1CCCN1C(=O)c1c(Br)cccc1-2
inactive: [1] | [2] | [15] | [3] | [5] | [18] | [6] | [7] | [8] | [9] | [10] | [11] | [12] | [13] | [14]

O=C(N[C@H]1CN2CCC1CC2)c1cc2ccoc2cn1
inactive: [1] | [2] | [15] | [3] | [5] | [6] | [7] | [8] | [9] | [10] | [11] | [12] | [13] | [14]

CCOC(=O)C(c1c(O)c2ccccc2oc1=O)c1c(O)c2ccccc2oc1=O
inactive: [1] | [2] | [15] | [16] | [3] | [5] | [6] | [8] | [9] | [10] | [11] | [12] | [13] | [14]
